Screens deposited in PubChem BioAssay by The Scripps Research Institute Molecular Screening Center.
In the library only some 1.1% were active in any assay of this set; here they are far more common.
HTR5A ag: HTR5A agonists in luminescence cell assay, primary screen, counter-screen for OPRM1-OPRD1 heterodimer agonist project, full-deck HTS; 5-hydroxytryptamine receptor 5A (Homo sapiens), P47898; activation, % at 9.3 µM; hit rate 0.61% among 340,000; cell-based; in the data active means activation mostly above about 9.5%, no sharp cut-off; inactive means mostly below about 7.6%;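 further: 0% = cells with vehicle only and 100% = reference agonist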
MOR-DOR ag: agonists of OPRM1-OPRD1 heterodimerization, primary screen, cell-based, luminescence | cells | activation, % at 9.3 µM | hit rate 0.3% among 340,000;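 further: 0% = vehicle-treated cells and 100% = reference agonist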
Target sequence (P35372 whole entry, looked up): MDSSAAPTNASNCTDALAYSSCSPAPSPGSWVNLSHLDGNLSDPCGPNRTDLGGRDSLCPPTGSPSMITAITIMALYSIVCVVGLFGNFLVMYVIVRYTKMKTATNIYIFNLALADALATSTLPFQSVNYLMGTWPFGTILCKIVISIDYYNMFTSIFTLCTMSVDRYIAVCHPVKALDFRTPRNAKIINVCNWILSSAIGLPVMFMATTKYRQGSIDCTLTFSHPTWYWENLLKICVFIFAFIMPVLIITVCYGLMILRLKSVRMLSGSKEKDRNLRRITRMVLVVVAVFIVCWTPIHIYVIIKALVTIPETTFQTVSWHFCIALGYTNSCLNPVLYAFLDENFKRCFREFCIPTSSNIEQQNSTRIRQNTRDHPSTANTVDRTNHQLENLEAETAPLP
Target sequence (P41143 whole entry, looked up): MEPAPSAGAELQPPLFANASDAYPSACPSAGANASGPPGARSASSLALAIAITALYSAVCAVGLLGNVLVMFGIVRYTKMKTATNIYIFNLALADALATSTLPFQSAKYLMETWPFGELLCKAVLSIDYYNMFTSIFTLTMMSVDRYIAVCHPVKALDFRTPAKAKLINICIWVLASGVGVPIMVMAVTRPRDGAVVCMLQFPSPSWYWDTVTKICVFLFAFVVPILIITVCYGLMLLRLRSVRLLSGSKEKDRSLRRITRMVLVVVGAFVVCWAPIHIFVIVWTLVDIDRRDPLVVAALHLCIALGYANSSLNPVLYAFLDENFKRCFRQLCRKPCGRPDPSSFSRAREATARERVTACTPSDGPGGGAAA
MOR-DOR inv ag: inverse agonists of MOR-DOR heterodimerization, primary screen, cell-based, luminescence; cell-based MOR-DOR heterodimer luminescence, inverse agonism; Mu-type opioid receptor (Homo sapiens) + Delta-type opioid receptor (Homo sapiens), …; hit rate 0.21% among 340,000; inhibition, % at 9.3 µM; in the data active means inhibition above about 22%, passing the limit was not always enough;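 further: 0% = cells with DMSO and 100% = wells without cells with DMSO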
HTR5A inv ag: HTR5A inverse agonists in luminescence cell assay, primary screen, counter-screen for OPRM1-OPRD1 heterodimer inverse agonist project, full-deck HTS; 5-hydroxytryptamine receptor 5A (Homo sapiens), P47898; HTR5A cell line, inverse agonism; inhibition, % at 9.3 µM; hit rate 0.083% among 340,000; in the data active means inhibition mostly above about 23%, no sharp cut-off; inactive means mostly below about 18%;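 further: 0% = cells with DMSO and 100% = no-cell wells with DMSO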
OPRM1-D1 ag cf: agonists of MOR-DOR heterodimerization, confirmation, cell-based, luminescence; cells, luminescence complementation; hit rate 45% among 830; shares compounds with MOR-DOR ag; AID 504904, 2011; activation, % at 9.3 µM;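 further: 0% = vehicle-treated cells and 100% = reference agonist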
HTR5A ag ctr2: HTR5A agonists in cells, counter-screen for OPRM1-OPRD1 heterodimer agonist project, cell-based, luminescence. HTR5A agonist counterscreen. activation, % at 9.3 µM. shares compounds with MOR-DOR ag. hit rate 8% among 830. AID 504905, 2011; in the data active means activation above about 17%;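 further: 0% = vehicle-treated cells and 100% = reference agonist response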
The depositor's hits bear a star; i = inactive; nt = no result given. Unless noted, no stated cut-off is given here; in the data, active means activation above about 18%; inactive means the rest.

SMILES	HTR5A ag	MOR-DOR ag	MOR-DOR inv ag	HTR5A inv ag	OPRM1-D1 ag cf	HTR5A ag ctr2
Cc1noc(C)c1C(=O)NCc1ccccc1F	-2	-2	7	5	nt	nt
O=C(CCc1c[nH]c2ccccc12)NC(Cc1ccccc1)C(=O)O (stereo unspecified)	-2	-3	13	8	nt	nt
CN(C)C(CNC(=O)c1cnc(Cl)c(Cl)c1)c1ccccc1 (stereo unspecified)	-1	353*	i	3	374*	0
O=C1C(=Nc2cccc(Cl)c2)CC(c2ccc(Cl)cc2)N1c1cccc(Cl)c1 (stereo unspecified)	-3	-3	18	13	nt	nt
O=C(Nc1ccc(S(=O)(=O)N2CCOCC2)cc1)c1c(F)cccc1F	5	0	-2	-13	nt	nt
CSCCC(/C(O)=C(\C#N)c1nc2ccccc2[nH]1)N1C(=O)c2ccccc2C1=O (stereo unspecified)	1	58*	-264	-2	49*	1
COc1ccc(CCn2c(=S)[nH]c3cc(C(=O)NCc4ccco4)ccc3c2=O)cc1OC	-1	28*	-127	-1	24*	5
COC(=O)c1ccc(=O)c2nc3/c(=C/O)c(O)cc(=O)c3[nH]c12	0	-1	3	0	nt	nt
Cn1cnc(S(=O)(=O)NCc2ccc(Br)cc2)c1	-3	-3	13	4	nt	nt
Cc1cc(OC(F)F)ccc1NC(=S)NCCc1ccccc1	0	0	3	-23	nt	nt
Cn1c(SCC(=O)c2ccc3c(c2)NC(=O)CO3)nc2ccccc21	7	38*	-205	6	25*	7
COc1ccc(NC(=O)c2cc(-c3ccco3)nc3ccccc23)cc1	4	50*	-251	-3	22*	20*
COc1cc(OC)cc(C(=O)NNC(=O)CCNS(=O)(=O)c2ccc(Br)cc2)c1	-4	-1	3	9	nt	nt
O=C(NCc1ccco1)c1cc2n(n1)C(C(F)(F)F)CC(c1ccc(Br)cc1)N2 (stereo unspecified)	3	19*	-94	-21	0	3
Cc1cc(C)c(-c2cc(C(=O)Nc3cc(C)ccc3C)[nH]n2)c(O)c1	4	20*	-95	-15	10	0
CCC(=O)NC(c1ccc(OC)cc1)c1c(O)ccc2ccccc12 (stereo unspecified)	7	-1	10	-19	nt	nt
O=C(C1=C(c2ccccc2)C(=O)c2ccccc2C1=O)c1ccccc1	3	20*	-132	-9	6	0
COc1cc2c3nnc(-c4ccc(F)cc4)c-3cn(Cc3ccccc3F)c2cc1OC	6	19*	-97	-22	28*	6
COC(C[C@H](O)C[C@@H](O)COCc1ccccc1)OC	-2	-2	11	-20	nt	nt
CC1=C(C)/C(=N\OS(=O)(=O)c2ccc(C)cc2)C=CC1=O	2	50*	-262	-7	0	54*
Cc1ccc([C@H]2C(C(=O)O)=CC[C@@H](c3ccc(Cl)c(Cl)c3)N2S(=O)(=O)c2ccc(C)cc2)cc1	-2	-4	17	6	nt	nt
O=c1c2ccc(Cl)cc2[nH]c(=S)n1Cc1cccnc1	-8	62*	-297	18	54*	0
Cn1c(-c2c(N)n(-c3ccccc3)c3nc4ccccc4nc23)nc2ccccc21	-1	19*	-95	2	26*	0
COc1ccc(C2NCCc3c2[nH]c2ccccc32)cc1COc1ccc(F)cc1 (stereo unspecified)	12	20*	-101	-7	24*	13
CCc1ccc(NC(=O)N(CCCN2CCOCC2)Cc2cccs2)cc1	9	34*	-202	-25	47*	-4
SMILES	HTR5A ag	MOR-DOR ag	MOR-DOR inv ag	HTR5A inv ag	OPRM1-D1 ag cf	HTR5A ag ctr2
Cc1ccccc1OCC(O)Cn1c(=N)n(Cc2ccccc2)c2ccccc21 (stereo unspecified)	2	31*	-155	-6	53*	8
CC(C)c1ccc(S(=O)(=O)Nc2ccc(SC(F)F)cc2)cc1	2	18*	-114	-7	0	-4
COc1ccc(CNC(=S)Nc2ccc(S(N)(=O)=O)cc2)cc1	7	0	2	-10	nt	nt
CC1CCC(NC(=O)CCS(=O)(=O)c2ccc3c(c2)CCN3C(=O)C2CC2)CC1 (stereo unspecified)	10*	-3	13	-17	nt	nt
O=C(COc1ccc(/C=N/NC(=O)c2cc3ccccc3o2)cc1Cl)Nc1ccccc1	9	41*	-237	-27	3	-4
COC(=O)Oc1ccc(/C=N/NC(=O)CSCc2ccc(Cl)cc2)cc1OC	-8	4	-18	10	nt	nt
CN(C)C(CNC(=O)c1ccc(C(F)(F)F)cc1)c1ccco1 (stereo unspecified)	3	51*	-209	-8	52*	1
CC1CN(C)C(C)c2c1oc1ccc(N)cc21 (stereo unspecified)	-3	72*	-373	-12	58*	4
O=C(Nc1ccc(C(F)(F)F)cc1[N+](=O)[O-])O[C@H]1[C@H](Cc2ccccc2)NS(=O)(=O)[C@H]2C[C@@H]3C=C[C@]12O3	-1	18*	-107	-7	12	2
O=C(Oc1ccc2c(c1)OCO2)c1cc2c(s1)CCC2	15	22*	-117	-1	0	1
CC1(C)Cc2cccc(OCC(=O)Nc3ccccc3F)c2O1	3	0	0	-7	nt	nt
N#CCC(=O)N/N=C/c1cn(Cc2ccc(Cl)cc2Cl)c2ccccc12	5	20*	-103	-6	2	9
OC(c1cc(C(F)(F)F)nc2c(Cl)cc(Cl)cc12)C1CCCCN1 (stereo unspecified)	12*	31*	-139	-42	1	3
Cc1noc(C)c1COc1ccccc1C(=O)N1CCN(c2cccc(C(F)(F)F)c2)CC1	0	-1	4	1	nt	nt
CCc1ccc(S(=O)(=O)/N=C2\C=C(Nc3ccc(C(=O)O)cc3)C(=O)c3ccccc32)cc1	1	7	-39	-1	nt	nt
Nn1c(SCC(=O)Nc2nccs2)nnc1-c1cccnc1	8	-4	14	6	nt	nt
